Reference: PubChem BioAssay (NCI)
Compounds without any hit were thinned out: in the full panel of roughly 79,000, 15% have a hit. A number with no mark means an inactive call. Active and inactive are the calls of the source. No stated cut-off is given here; in the data, active means growth inhibition above about 70%; inactive means the rest.

assay: NCI Yeast Anticancer Drug Screen. Data for the mlh1 strain (AID 171);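 further: 0% = growth of vehicle-treated control cultures of the same strain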; settings: S. cerevisiae mlh1 strain growth inhibition; at 100.0 µM; active compounds read high
In short: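 Here the genetically defined yeast mutant is grown with each compound, and the extent to which its growth falls below that of vehicle-exposed cells is reported.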

SMILES | growth inhibition
CCN(CC)CC[n+]1ccc2c(C)c3[nH]c4ccc(O)cc4c3c(C)c2c1 | 68%
O=[n+]1c2ccc(Cl)cc2n([O-])c2ccc(Cl)cc21 | 5%
CCOP(=O)(OCC)C(Cc1ccccc1)N=C(c1ccccc1)c1ccccc1 (stereo not drawn) | 98% (active)
CC[C@@]1(O)C(=O)OCc2c1cc1n(c2=O)Cc2cc3c(N)cccc3nc2-1 | 2%
COC1C=COC2(C)Oc3c(C)c(O)c4c(c3C2=O)/C(=N/C2CCC(O)OC2C)C=C(NC(=O)/C(C)=C\C(=O)C2CC2C(O)C(C)C(O)C(C)C(OC(C)=O)C1C)C4=O (stereo not drawn) | 73% (active)
COc1cc2c(c(OC)c1OC)-c1c(cc3c(c1OC)OCO3)CC(C)C(C)(O)C2OC(=O)c1ccccc1 (stereo not drawn) | 56%
O=c1ssc2ncccc12 | 99% (active)
O=C1C2C(C(=O)N1c1ccc(OCc3ccccc3)cc1)C1c3ccccc3C2C2CCCCN21 (stereo not drawn) | 95% (active)
COc1ccc(-c2cn(-c3ccc(I)cc3)c3ncnc(N)c23)cc1 | 9%
CCOC(=O)C(NC(=O)c1ccccc1)(N1CCN(c2cc3c(cc2F)c(=O)c(C(=O)O)cn3C2CC2)CC1)C(F)(F)F (stereo not drawn) | 1%
C/C(=N\O)C1CC2C=C(C#N)C1N(Cc1ccccc1)C2 (stereo not drawn) | 0%
CC/C(=C(\c1ccccc1)c1ccc(OCCN(C)C)cc1)c1ccccc1 | 97% (active)
COc1ccccc1N=NC(C(=O)c1ccccc1)C(=O)c1ccccc1 | 96% (active)
CC(O)C(O)C(O)C(/C=N\Nc1ccccc1)=N/Nc1ccccc1 (stereo not drawn) | 98% (active)
COc1ccc(/C=C2\SC(=S)N(/C=C/c3nc4ccccc4[nH]c3=O)C2=O)cc1OC | 91% (active)
N#CN=Nc1cc(Cl)c(N=NC#N)cc1Cl | 87% (active)
Cc1ccc(S(=O)(=O)Oc2cc(Cl)c(Cl)cc2Cl)cc1 | 8%
c1ccc2c(c1)Oc1cccc3cccc-2c13 | 52%
O=C(c1ccc(Cl)cc1Cl)C(Cl)Cl | 99% (active)
CC(C)C1=CCC2C(=C1)CCC1C(C)(C(=O)O)CCCC21C (stereo not drawn) (tested in a mixture with another compound) | 96% (active)

SMILES | growth inhibition
COc1cc(/C=C2\CCc3ccccc3C2=O)cc(OC)c1OC | 75% (active)
CC(=O)[O][Bi]([c]1ccccc1)[c]1ccccc1 | 95% (active)
S=C(N/N=C/c1ccccn1)Nc1ccc(Cl)cc1 | 51%
COc1cc(CC2CC(c3ccc4c(c3)OCO4)OC2=O)cc(OC)c1OC (stereo not drawn) | 11%
CNC1C(OC2C(OC3C(O)C(O)C(N=C(N)N)C(O)C3N=C(N)N)OC(C)C2(O)CO)OC(CO)C(O)C1O (stereo not drawn) | 10%
NNC(=O)CCc1ccc2ccc3ccccc3c2c1 | 48%
Oc1ccc2ccccc2c1C(c1ccc(Cl)cc1)c1c(O)ccc2ccccc12 | 85% (active)
CCCCN(CCCC)CCSc1ccc(Cl)cc1 | 91% (active)
CCC(C)COC(=O)c1ccc(N=Cc2ccc(C=Nc3ccc(C(=O)OCC(C)CC)cc3)cc2)cc1 (stereo not drawn) | 19%
CC1(C)C(=O)OC(n2cc(F)c(=O)[nH]c2=O)C1=O (stereo not drawn) | 49%
O=[N+]([O-])CC(SCc1ccccc1)c1ccc2c(c1)OCO2 (stereo not drawn) | 97% (active)
COc1cc2c(cc1[N+](=O)[O-])C(=O)C(Br)(Br)CCC2 | 97% (active)
OCC1OC(OCC(O)C(O)C(O)C(/C=N/Nc2ccccc2)=N/Nc2ccccc2)C(O)C(O)C1O (stereo not drawn) | 30%
COc1ccc(N=C2C(=O)Nc3ccc(Br)cc32)cc1 | -18%
Cn1c(=O)c2ccccc2c2ccccc21 | 59%
CC[n+]1ccc2c(C)c3[nH]c4ccc(O)cc4c3c(C)c2c1 | 10%
CC(=O)ON1C(=O)c2cccc3cccc(c23)C1=O | 98% (active)
COc1ccc2ccc3ccccc3c2c1C=O | 29%
OC1CCCc2c1cc1ccc3cccc4ccc2c1c34 (stereo not drawn) | 90% (active)

assay: NCI Yeast Anticancer Drug Screen. Data for the sgs1 strain (AID 173);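 further: 0% = growth of vehicle-only control cultures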; settings: S. cerevisiae sgs1 mutant, at 1.2 µM, active compounds read high
In short: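 Relative growth inhibition, referenced to vehicle, was determined in a yeast strain with a defined alteration affecting DNA damage repair or cell cycle control after compound exposure.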

SMILES | growth inhibition [%]
CCN(CC)CC[n+]1ccc2c(C)c3[nH]c4ccc(O)cc4c3c(C)c2c1 | -2
O=[n+]1c2ccc(Cl)cc2n([O-])c2ccc(Cl)cc21 | -6
CCOP(=O)(OCC)C(Cc1ccccc1)N=C(c1ccccc1)c1ccccc1 (stereo not drawn) | 7
CC[C@@]1(O)C(=O)OCc2c1cc1n(c2=O)Cc2cc3c(N)cccc3nc2-1 | 0
COC1C=COC2(C)Oc3c(C)c(O)c4c(c3C2=O)/C(=N/C2CCC(O)OC2C)C=C(NC(=O)/C(C)=C\C(=O)C2CC2C(O)C(C)C(O)C(C)C(OC(C)=O)C1C)C4=O (stereo not drawn) | 0
COc1cc2c(c(OC)c1OC)-c1c(cc3c(c1OC)OCO3)CC(C)C(C)(O)C2OC(=O)c1ccccc1 (stereo not drawn) | -1
O=c1ssc2ncccc12 | 4
O=C1C2C(C(=O)N1c1ccc(OCc3ccccc3)cc1)C1c3ccccc3C2C2CCCCN21 (stereo not drawn) | -2
COc1ccc(-c2cn(-c3ccc(I)cc3)c3ncnc(N)c23)cc1 | -4
CCOC(=O)C(NC(=O)c1ccccc1)(N1CCN(c2cc3c(cc2F)c(=O)c(C(=O)O)cn3C2CC2)CC1)C(F)(F)F (stereo not drawn) | -1
C/C(=N\O)C1CC2C=C(C#N)C1N(Cc1ccccc1)C2 (stereo not drawn) | 1
CC/C(=C(\c1ccccc1)c1ccc(OCCN(C)C)cc1)c1ccccc1 | 0
COc1ccccc1N=NC(C(=O)c1ccccc1)C(=O)c1ccccc1 | -37
CC(O)C(O)C(O)C(/C=N\Nc1ccccc1)=N/Nc1ccccc1 (stereo not drawn) | 1
COc1ccc(/C=C2\SC(=S)N(/C=C/c3nc4ccccc4[nH]c3=O)C2=O)cc1OC | 5
N#CN=Nc1cc(Cl)c(N=NC#N)cc1Cl | -25
Cc1ccc(S(=O)(=O)Oc2cc(Cl)c(Cl)cc2Cl)cc1 | -19
c1ccc2c(c1)Oc1cccc3cccc-2c13 | 11
O=C(c1ccc(Cl)cc1Cl)C(Cl)Cl | -14
CC(C)C1=CCC2C(=C1)CCC1C(C)(C(=O)O)CCCC21C (stereo not drawn) (tested in a mixture with another compound) | 18

SMILES | growth inhibition [%]
COc1cc(/C=C2\CCc3ccccc3C2=O)cc(OC)c1OC | 16
CC(=O)[O][Bi]([c]1ccccc1)[c]1ccccc1 | 28
S=C(N/N=C/c1ccccn1)Nc1ccc(Cl)cc1 | -5
COc1cc(CC2CC(c3ccc4c(c3)OCO4)OC2=O)cc(OC)c1OC (stereo not drawn) | -2
CNC1C(OC2C(OC3C(O)C(O)C(N=C(N)N)C(O)C3N=C(N)N)OC(C)C2(O)CO)OC(CO)C(O)C1O (stereo not drawn) | -1
NNC(=O)CCc1ccc2ccc3ccccc3c2c1 | 6
Oc1ccc2ccccc2c1C(c1ccc(Cl)cc1)c1c(O)ccc2ccccc12 | -29
CCCCN(CCCC)CCSc1ccc(Cl)cc1 | -10
CCC(C)COC(=O)c1ccc(N=Cc2ccc(C=Nc3ccc(C(=O)OCC(C)CC)cc3)cc2)cc1 (stereo not drawn) | -2
CC1(C)C(=O)OC(n2cc(F)c(=O)[nH]c2=O)C1=O (stereo not drawn) | -17
O=[N+]([O-])CC(SCc1ccccc1)c1ccc2c(c1)OCO2 (stereo not drawn) | 30
COc1cc2c(cc1[N+](=O)[O-])C(=O)C(Br)(Br)CCC2 | 38
OCC1OC(OCC(O)C(O)C(O)C(/C=N/Nc2ccccc2)=N/Nc2ccccc2)C(O)C(O)C1O (stereo not drawn) | 3
COc1ccc(N=C2C(=O)Nc3ccc(Br)cc32)cc1 | 1
Cn1c(=O)c2ccccc2c2ccccc21 | -2
CC[n+]1ccc2c(C)c3[nH]c4ccc(O)cc4c3c(C)c2c1 | 9
CC(=O)ON1C(=O)c2cccc3cccc(c23)C1=O | 44
COc1ccc2ccc3ccccc3c2c1C=O | -4
OC1CCCc2c1cc1ccc3cccc4ccc2c1c34 (stereo not drawn) | -8
